Out of some 5,500 compounds screened, about 2,000 (36%) were called active. About 18% were inconclusive and are not listed. Rule as the data show it: active = normalized growth mostly below about 0.91 (no sharp cut-off); inconclusive = no clear call, values can overlap the other calls; inactive = mostly above about 0.92. The list shows a part of the results.
Assay: chemical genetic growth profiling, strain panel (AID 1159580);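 also: tested at 20 µM; growth read once vehicle control cultures reached saturation at 30 °C; 1 = growth at the plate median or of vehicle wells; lower values mean less growth of the strain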
Settings: S. cerevisiae deletion strains, growth OD
[1] = locus YDL101C, strain DUN1, hits give low values
[2] = locus YHR030C, strain SLT2, hits give low values

Measured: normalized growth

O=C(c1csc(-c2ccc(Cl)cc2)c1)N1CCCCC1
active: [2] 0.588 | locus YLR113W, strain HOG1, hits give low values 0.711 | locus YPL256C, strain CLN2, hits give low values 0.766
inactive: locus YAR019C, strain CDC15, hits give low values 0.95 | locus YBL105C, strain PKC1, hits give low values 0.953 | locus YBR135W, strain CKS1, hits give low values 0.943 | locus YBR136W, strain MEC1, hits give low values 0.952 | locus YBR160W, strain CDC28, hits give low values 0.944 | locus YDL017W, strain CDC7, hits give low values 0.957 | locus YDL028C, strain MPS1, hits give low values 0.951 | [1] 0.946 | locus YDL108W, strain KIN28, hits give low values 0.953 | locus YDL132W, strain cdc53, hits give low values 0.941 | locus YDL214C, strain PRR2, hits give low values 0.849 | locus YDR052C, strain DBF4, hits give low values 0.952 | locus YDR054C, strain cdc34, hits give low values 0.935 | locus YDR226W, strain ADK1, hits give low values 0.948 | locus YDR477W, strain SNF1, hits give low values 0.851 | locus YER123W, strain YCK3, hits give low values 0.83 | locus YER133W, strain GLC7, hits give low values 0.857 | locus YFL009W, strain cdc4, hits give low values 0.942 | locus YFL029C, strain CAK1, hits give low values 0.944 | locus YFR003C, strain YPI1, hits give low values 0.96 | locus YFR019W, strain FAB1, hits give low values 0.882 | locus YFR028C, strain CDC14, hits give low values 0.948 | locus YGR040W, strain KSS1, hits give low values 0.844 | locus YGR052W, strain FMP48, hits give low values 0.918 | locus YGR092W, strain DBF2, hits give low values 0.834 | locus YHR079C, strain IRE1, hits give low values 0.785 | locus YHR082C, strain KSP1, hits give low values 0.831 | locus YHR205W, strain SCH9, hits give low values 0.801 | locus YIL147C, strain SLN1, hits give low values 0.948 | locus YJL095W, strain BCK1, hits give low values 0.714 | locus YJL128C, strain PBS2, hits give low values 0.878 | locus YJL157C, strain FAR1, hits give low values 0.838 | locus YJR016C, strain ILV3, hits give low values 0.954 | locus YJR066W, strain TOR1 (second series), hits give low values 0.764 | locus YJR066W, strain TOR1, hits give low values 0.759 | locus YKL048C, strain ELM1, hits give low values 0.904 | locus YKL067W, strain YNK1, hits give low values 0.857 | locus YKL101W, strain HSL1, hits give low values 0.884 | locus YKL193C, strain SDS22, hits give low values 0.951 | locus YKL203C, strain TOR2, hits give low values 0.868 | locus YLR133W, strain CKI1, hits give low values 0.862 | locus YLR403W, strain SFP1, hits give low values 0.79 | locus YML070W, strain DAK1, hits give low values 0.847 | locus YMR001C, strain CDC5, hits give low values 0.94 | locus YMR205C, strain PFK2 (second series), hits give low values 0.866 | locus YMR277W, strain FCP1, hits give low values 0.944 | locus YNL006W, strain LST8, hits give low values 0.953 | locus YNL020C, strain ARK1, hits give low values 0.84 | locus YNL161W, strain CBK1, hits give low values 0.953 | locus YNL183C, strain NPR1, hits give low values 0.801 | locus YNL207W, strain RIO2, hits give low values 0.928 | locus YNL222W, strain SSU72, hits give low values 0.958 | locus YNL307C, strain MCK1 (second series), hits give low values 0.845 | locus YOL078W, strain AVO1, hits give low values 0.948 | locus YOL136C, strain PFK27, hits give low values 0.823 | locus YOR061W, strain CKA2, hits give low values 0.803 | locus YOR119C, strain RIO1, hits give low values 0.903 | locus YOR231W, strain MKK1, hits give low values 0.797 | locus YOR329C, strain SCD5, hits give low values 0.954 | locus YPL031C, strain PHO85, hits give low values 0.815 | locus YPL153C, strain RAD53, hits give low values 0.831 | locus YPL204W, strain HRR25, hits give low values 0.812 | locus YPL209C, strain IPL1, hits give low values 0.956 | locus YPR025C, strain CCL1, hits give low values 0.944 | locus YPR106W, strain ISR1, hits give low values 0.95 | locus YPR111W, strain DBF20, hits give low values 0.935 | strain NNK1, hits give low values 0.93 | strain TSCII, hits give low values 0.942

O=C(c1c(F)cccc1F)N1CCN(C(=O)c2c(F)cccc2F)CC1
inactive: locus YAL013W, strain DEP1, hits give low values 1.01 | locus YBR229C, strain ROT2, hits give low values 0.987 | [1] 1 | locus YDL134C, strain PPH21, hits give low values 0.973 | locus YDR150W, strain NUM1, hits give low values 1.02 | locus YEL061C, strain CIN8, hits give low values 0.945 | locus YGR078C, strain PAC10, hits give low values 1.02 | [2] 1.11 | locus YHR087W, strain rtc3, hits give low values 0.98 | locus YJL187C, strain SWE1, hits give low values 1 | locus YJR043C, strain POL32, hits give low values 1.02 | locus YJR075W, strain HOC1, hits give low values 0.988 | locus YKL190W, strain CNB1, hits give low values 0.984 | locus YLR039C, strain RIC1, hits give low values 1.09 | locus YLR058C, strain SHM2 (second series), hits give low values 0.985 | locus YLR085C, strain ARP6, hits give low values 0.951 | locus YLR262C, strain YPT6, hits give low values 1.06 | locus YML094W, strain GIM5, hits give low values 0.996 | locus YMR219W, strain ESC1, hits give low values 1 | locus YMR263W, strain SAP30, hits give low values 0.99 | locus YMR307W, strain GAS1, hits give low values 0.964 | locus YNL128W, strain TEP1, hits give low values 0.978 | locus YNL153C, strain GIM3, hits give low values 1.02 | locus YNL298W, strain CLA4 (second series), hits give low values 0.962 | locus YNL322C, strain KRE1, hits give low values 0.99 | locus YNR030W, strain Alg12, hits give low values 0.976 | locus YPL055C, strain LGE1, hits give low values 0.98 | locus YPL241C, strain CIN2, hits give low values 1.01 | locus YPR135W, strain CTF4, hits give low values 1.01

— PubChem BioAssay AID1159580 (chemical genetic matrix, 2015)
